Screening results: PubChem, National Center for Advancing Translational Sciences (NCATS)
Pf Dd2 inh – blocks in vitro growth of P. falciparum Dd2; Potency, µM (series often up to 28.9 µM), for inactives: at the highest dose activity, negative = inhibition, most hits filed as inhibitors; 120,000 compounds, 4.3% hits; AID 1347417; P. falciparum Dd2 growth, SYBR Green, 72 h; active = well fitted inhibition curve with a large enough effect;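 also: plate controls were DMSO vehicle for no effect and reference drug for full effect; nearly all actives have a fitted effect of over 65% in size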
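Infected erythrocytes (Dd2, 0.3% parasitemia, 2.5% hematocrit final) are added to compound in RPMI-1640/Albumax II medium, grown 72 h at 37C in low oxygen, then lysed with saponin/Triton-X containing SYBR Green and read by fluorescence.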
An asterisk follows results filed as active; i = inactive; [ ] = dose if it differs, or a comment. The entries come from a sample that favours hits as a whole. Potency is read from the fitted curve at half-maximal effect.

SMILES	Pf Dd2 inh
COCCN1C(=O)[C@@H]2C[C@@H](CN2C(=O)c2ccccc2)Oc2ccccc21	13.6%[44.1 µM]
CC(C)Cc1nc(CN(C)C(=O)c2cccc(CCC(C)(C)O)c2)no1	i
CNC(=O)c1cccc(-c2cnc(Nc3ccc(Cl)cn3)c3c2CCO3)c1	i
Cc1ccc(Cn2c(=O)n(Cc3ccco3)c(=O)c3sc4ccccc4c32)cc1	42.1%
CCN1c2cc(C(=O)Nc3ccc(OC(F)(F)F)cc3)ccc2C(=O)N2CCCCC21 (configuration not stated)	1.78µM*
O=C1CC(c2ccccc2)N(Cc2ccncc2)CCCN(CC2CCCCC2)CCN1 (configuration not stated)	3.16µM*
CC(C)CCN1CCCC2(C1)C(=NC1CCCC1)NC(=O)N2c1cccnc1 (configuration not stated)	-14.5%
CN(Cc1ccc(F)cc1)S(C)(=O)=O	7.5%[44.1 µM]
CCc1ccc(C2Sc3ccccc3NC3=C2C(=O)c2ccccc23)cc1 (configuration not stated)	2µM*
COCCn1c(COc2ccc(S(C)(=O)=O)cc2)nnc1C1CC(N)C1 (configuration not stated)	-17.1%
CCOC(=O)c1c(C)oc2nc(C)nc(NCc3ccc(Cl)cc3)c12	i[5.79 µM]
CCC(C)(C)C1CCc2c(sc(NC(=O)C3c4ccccc4Oc4ccccc43)c2C(N)=O)C1 (configuration not stated)	-19.5%
CCc1ccccc1S(=O)(=O)N1C[C@@H](F)C[C@H]1C(=O)N1CCc2ccccc2C1	i
COc1ccc(-c2noc([C@@H]3CCCN3C(=O)c3ccc(N(C)C)cc3)n2)cc1OC	i
COc1ccc2nc(C[C@@H]3C[C@@H](C(C)C)[C@H](CN4C(=O)C(C)=C(C)C4=O)C=C3C)[nH]c2c1	i
CCOc1cc(=O)n2c(c1C(=O)Nc1cc(OC)ccc1OC)CCCC2	12.4%
CN1CCN(C(=O)C2(N(C)CCc3ccccc3)Cc3ccccc3C2)CC1	1µM*
COc1ccc(CC(=O)NCc2ccc3c(c2)CCN3C(=O)c2cccc(C)c2)cc1	i
CCCN1CCN(CCCNC(=O)c2cc3c(Cl)nc4ccccc4c3s2)CC1	10µM*
CCOC(=O)c1cccc(NC(=O)N2CCC(CN3CCc4ccccc4C3)CC2)c1	-14.0%
O=C(c1cccc(Cl)c1)N1CCC(N2CC3CCCN3C2=O)CC1 (configuration not stated)	19.6%
O=C1CCN(Cc2cccnc2)CCCC(C(=O)NC2CCN(Cc3ccccc3)CC2)CCN1 (configuration not stated)	14.6%
CCCNC(=O)[C@@H]1Cc2cn(Cc3c(C)noc3C)c3cccc(c23)[C@H](CC(C)C)N1	11.2µM*
O=C(c1ccc(F)c(F)c1)N1CCC2(CC1)NC(=O)N(Cc1ccccc1)C2=O	-8.1%
COc1ccc(C(=O)N2CCOCC3(CN(Cc4ccccc4)C3)C2)c(OC)n1	0.891µM*
SMILES	Pf Dd2 inh
COc1cccc(CC(=O)N2CCN(C(=O)c3nnn4c3COC(c3ccc(Cl)cc3)C4)CC2)c1 (configuration not stated)	-21.6%
Cc1ccnc(C(NC(=O)CCc2cc3n(n2)CCCNC3)C2CC2)c1 (configuration not stated)	-5.5%
CCn1cc(C(=O)N2CCOc3c(O)cc(-c4ccccc4C)cc3C2)cn1	12.6µM*
CCC(=O)Nc1ccc2nnc(-c3ccc(C(=O)Nc4ccc5c(c4)OCCO5)cc3)n2c1	0.282µM*
CC(=O)N1C[C@@H](CN(C)C)[C@H](NS(=O)(=O)c2cccc(C#N)c2)C1	7.1%
CNC(=O)[C@@H]1CN(C(=O)c2ccc(OC)c(F)c2)C[C@H]1COC	15.9%
CCCCN(CC)CCCNC(=O)c1cc2c(=O)oc3ccc(C)cc3c2s1	10.2%
CC(C)C1=NOC2(CCCN(Cc3ccc(C(F)(F)F)cc3)C2)C1 (configuration not stated)	7.2%
Cc1ccc(-n2ncc(C(=O)NCCc3ccccc3)c2C2CCN(C(=O)OC(C)(C)C)CC2)c(C)c1	10µM*
Cc1cccc(CN2CCCC(COc3ccccc3C(=O)N3CCOCC3)C2)c1 (configuration not stated)	0.0%
COc1ccccc1C(=O)N1CCN(c2cc(C(F)(F)F)nc(C)n2)CC1	5.1%
CS(=O)(=O)N1CCc2ccc(C(=O)NCc3ccc(N4CCOCC4)cc3)cc21	i
CCCn1c2ccccc2c2cnn(CC(=O)N3CCCC(C)C3)c(=O)c21 (configuration not stated)	-11.1%
COCCN1CCC(N2CCN(S(=O)(=O)c3ccc(C)c(C)c3)CC2)C1=O (configuration not stated)	-14.0%
COc1cccc(-c2cnc([C@@H]3COCCN3Cc3cnc4ccccc4c3)[nH]2)c1	-10.2%[44.1 µM]
O=C(N[C@H]1C[C@@H](CO)N(CCc2ccccc2)C1)c1cccnc1	i
O=c1n(-c2ccncc2)nc2n1CCN(Cc1cccc3ccccc13)C2	-15.7%
Cc1ccc(Cl)cc1NC(=O)C1CCN(c2nnc(C)c3c(C)n(-c4ccccc4)nc23)CC1	i
CCC(=O)N1C[C@@H]2CCCN3CCC[C@@H]([C@H]23)[C@H]1CCCC(=O)NC	-7.4%
C1=C(c2cc(-c3ccncc3)cn3cncc23)CCOC1	i
CCCN(CCC)CCCNC(=O)c1cc2c(-c3ccc(Cl)cc3)nn(C)c2s1	8.91µM*
O=C1CO[C@H]2CCN(Cc3cccc(OC(F)(F)F)c3)CC[C@@H]2N1Cc1ccccc1	i
COc1ccc(-c2cnc(Nc3cc(F)cc(N4CCOCC4)c3)c3c2CCO3)cn1	11.2µM*
CCc1cc(=O)n(CC(=O)NCc2ccc(OC)c(OC)c2)c(N2CCOCC2)n1	i
O=C(Cc1c[nH]c2ncc(-c3ccccc3)cc12)NCCc1ccccc1	i
SMILES	Pf Dd2 inh
CCN(CC)CCOC(=O)c1ccc(Nc2c3c(nc4ccccc24)CCC3)cc1	7.08µM*
COc1ccc(C(=O)N2CCCC(c3nn(-c4ccccc4)c(=O)[nH]3)C2)cc1 (configuration not stated)	i
CN1Cc2cccn2CC1CNC(=O)c1nn(C)c2ccccc12 (configuration not stated)	-20.0%
COc1ccc(C(C)=O)cc1CSc1nc(NCCc2ccccc2)c2ccccc2n1	11.2µM*
CS(=O)(=O)N(Cc1cccnc1)C1CN(C(=O)c2ccc3ccccc3n2)C1	-7.6%
O=C(c1ccncc1)N1CCCN(Cc2cccnc2)c2ccccc21	i
CCCN1CCCC2(CCN(C(=O)c3cc(CC)[nH]c(=O)c3)C2)C1=O (configuration not stated)	0.3%
COc1cccc(S(=O)(=O)NCC2Cn3cccc3C(=O)N2C)c1 (configuration not stated)	-4.6%
O=C(Cc1c[nH]c2ccccc12)N1CCC(CCOc2ccccc2F)C1 (configuration not stated)	i
COCCCNC(=O)N1CCCOCCNC(=O)[C@@H]2CCC[C@@H]21	5.7%
COC(=O)CNC(=O)c1nc(-c2cc(Cl)cc(Cl)c2)c2ccccn12	-10.7%
